Bioassay records deposited in PubChem BioAssay by National Center for Advancing Translational Sciences (NCATS).
EPAC1 agonist: agonists of human EPAC1. Potency, µM (series often up to 154 µM), for the others: at the top dose activation, actives largely listed as activators. 0.073% of 360,000 active. AID 720707. EPAC1 agonist qHTS, biochemical assay; response scale: 100% = response to 6.5 mM cAMP; also: nearly all actives have a fitted effect of over 60% in size
Target sequence (O95398 whole entry, looked up): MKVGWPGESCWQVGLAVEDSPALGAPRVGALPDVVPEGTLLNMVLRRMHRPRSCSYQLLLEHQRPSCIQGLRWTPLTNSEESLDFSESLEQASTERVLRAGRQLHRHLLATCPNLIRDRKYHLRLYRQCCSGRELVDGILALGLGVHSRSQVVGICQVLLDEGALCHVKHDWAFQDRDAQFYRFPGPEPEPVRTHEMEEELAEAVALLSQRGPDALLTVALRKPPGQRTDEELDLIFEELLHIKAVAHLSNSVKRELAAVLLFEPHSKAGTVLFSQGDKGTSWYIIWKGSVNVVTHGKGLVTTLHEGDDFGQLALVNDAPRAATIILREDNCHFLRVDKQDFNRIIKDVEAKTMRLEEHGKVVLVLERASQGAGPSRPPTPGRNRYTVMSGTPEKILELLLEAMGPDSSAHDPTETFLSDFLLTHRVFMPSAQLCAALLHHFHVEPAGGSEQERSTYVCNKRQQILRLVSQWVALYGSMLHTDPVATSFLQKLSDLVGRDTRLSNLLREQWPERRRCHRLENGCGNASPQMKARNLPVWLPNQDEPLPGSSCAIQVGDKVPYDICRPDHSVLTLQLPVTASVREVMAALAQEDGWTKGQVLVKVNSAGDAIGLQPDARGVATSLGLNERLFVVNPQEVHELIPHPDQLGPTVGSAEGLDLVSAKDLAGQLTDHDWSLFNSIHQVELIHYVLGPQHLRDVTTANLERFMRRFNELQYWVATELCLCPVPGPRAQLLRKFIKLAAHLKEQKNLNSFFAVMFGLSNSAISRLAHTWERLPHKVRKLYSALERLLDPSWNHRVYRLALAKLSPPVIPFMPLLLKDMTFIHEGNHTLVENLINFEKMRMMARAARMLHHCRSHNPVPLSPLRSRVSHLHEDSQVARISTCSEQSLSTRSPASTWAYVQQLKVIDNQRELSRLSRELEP
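Normalized to 6.5 mM cAMP, activity reflects EPAC1-catalysed release of BODIPY-GDP from Rap1B, followed kinetically over 30 min at 480 nm excitation, 540 nm emission. Reaction contained 100 nM EPAC1, 250 nM Rap1B-BODIPY-GDP, 50 uM GDP.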
B2AR arrestin: recruits beta-arrestin to the human beta2-adrenergic receptor | 0.02% of 330,000 active | Potency, µM (highest dose often 46.1 µM), inactives show at the top dose activation, actives largely listed as activators | AID 492947 | beta-arrestin recruitment to beta2AR, cell-based reporter;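 also: 0% = DMSO controls and full agonism = EC100 isoproterenol or metaproterenol; nearly all actives have a fitted effect of over 65% in size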
EPAC2 antagonist: antagonists of human EPAC2; Q8WZA2; 0.18% of 360,000 active; EPAC2 GEF exchange of Rap1B-BODIPY-GDP, fluorescence; Potency, µM (titrated, usually from 114 µM), for inactives: at the highest dose activity, negative = inhibition, hits mostly inhibitors; AID 720708; also: % is scaled to controls: 0 for no effect and ±100 for the full control effect; nearly all actives have a fitted effect of over 45% in size
EPAC1 antagonist: EPAC1 (human) antagonism; 0.14% of 360,000 active; EPAC1 GEF assay, Rap1b-BODIPY-GDP exchange fluorescence; AID 720709; Potency, µM (titrated, usually from 115 µM), without a hit: top-dose activity change, negative = inhibition, most hits filed as inhibitors;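 also: plate controls were vehicle for no effect and positive control for full effect; nearly all actives have a fitted effect of over 50% in size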
EPAC2 ag: activates human EPAC2 exchange factor; Potency, µM (highest dose often 154 µM), for the others: at the top dose activation, usual class: activators; 0.079% of 360,000 active; EPAC2 activation, biochemical qHTS; response scale: 100% = 6.5 mM cAMP response; also: nearly all actives have a fitted effect of over 50% in size
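Guanine nucleotide exchange by EPAC2 is measured as reduced fluorescence of BODIPY-GDP once it is released from 250 nM Rap1B. Plates are read kinetically for 30 min at room temperature; results are scaled to 6.5 mM cAMP.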
Starred values were filed as active, the others as inactive; u = inconclusive; x = not tested or not shown; [ ] = remark or other dose. An excerpt weighted towards active compounds, which were near 0.4% of everything screened. Calls follow the shape of the dose curve; as a rule, active = well fitted curve in the direction sought with a large enough effect; inconclusive = small, poorly fitted or top-dose-only effect, or another doubt; inactive = no such curve, though single readings can be large; an effect the other way counts as inactive or inconclusive. Potency is read from the fitted curve at half-maximal effect.

SMILES | EPAC1 agonist | B2AR arrestin | EPAC2 antagonist | EPAC1 antagonist | EPAC2 ag
COC1=C/C(=C/c2c(N)n3c(nc2=O)sc2cc(S(C)(=O)=O)ccc23)C=CC1=O | 6% | 0% | -14% | -3% | 14%
CCOC(=O)C1=C(C)N=c2sc(=Cc3cc(Cl)c(OCC(=O)O)c(Cl)c3)c(=O)n2C1c1cccc(OC)c1 (stereo unspecified) | 18% | x | 25µM* | u | 4%
CCc1ccc(OCCNC(=O)c2ccccc2SCc2ccc(F)cc2)cc1 | -9% | 0% | 7% | -19% | -2%
CCc1ccc(S(=O)(=O)/N=C2/C=C(Sc3ncn[nH]3)C(=O)c3ccccc32)cc1 | 1% | -1% | 40µM* | u | 10%
C=CCn1c(-c2ccc(Cl)cc2)c[nH]c1=S | 8% | 20µM* | 2% | 1% | 5%
CN(CCc1ccccn1)C(=O)Nc1ccc(F)cc1 | 1% | 0% | 5% | 4% | 6.3µM*
COC(=O)C[C@H]1C[C@H]2c3cc(NC(=O)Nc4ccc(C(F)(F)F)cc4)ccc3O[C@H]2[C@@H](CO)O1 | -20% | x | 0% | -15% | 1%
CN(C)c1nc(Oc2ccc(=O)[nH]n2)nc(N2CCOCC2)n1 | 7% | 0% | 25µM* | -8% | -7%
O=c1c2ccccc2sn1-c1ccc(Cl)cc1Cl | -1% | x | 11µM* | 0% | 2%
CN(C)c1ccc2c3c(cccc13)C(=O)N(c1ccccc1)C2=O | x | 0% | x | x | x
CCCn1c(O)c(N=Nc2ccc3ccccc3n2)c2ccccc21 | -5% | 2% | 68% | 1% | 89µM*
Cc1c2ccccc2nc2c(F)c(NCCO)c(F)c(F)c12 | 8% | 0% | -4% | 28µM* | -6%
COc1cc(/C=N/N=C2/C(=O)Nc3ccccc32)ccc1O | -8% | -1% | -3% | -17% | -10%
O=C1NC(=S)S/C1=C\c1cccc([N+](=O)[O-])c1 | -5% | x | 50µM* | u | 3%
O=C1NNC(c2ccccc2)=N/C1=C\c1ccco1 | 6% | -1% | 4% | -20% | 4%
CCOC(=O)C1CCN(C(=O)COC(=O)CNS(=O)(=O)c2ccc(SC)c([N+](=O)[O-])c2)CC1 | -4% | x | -2% | 9% | 5%
O=C(N/N=C/c1ccc(O)c(Br)c1)c1cc2c(ccc3ccccc32)o1 | 5% | 0% | -5% | 1% | 6%
Cc1oc2ccc(O)cc2c1C(=O)c1ccc(Br)cc1 | -4% | x | -24% | -7% | 16%
CCCNCC(=O)Nc1sc2c(c1C(=O)Nc1c(C)n(C)n(-c3ccccc3)c1=O)CCCC2 | 6% | x | 3% | 5% | 4%
CN(C)CC/C=C1/c2ccccc2Sc2c(O)cc(Cl)cc21 | 1% | 0% | 35µM* | -1% | 10%
CC1(C(=O)NS(=O)(=O)c2ccc(F)cc2F)CCN1C(=O)C1(c2ccc(Cl)cc2)CCC1 (stereo unspecified) | -17% | x | 35µM* | u | -1%
CCOc1ccccc1NC1c2ccccc2C(=O)N1Cc1ccco1 (stereo unspecified) | 4% | 0% | 16µM* | 3% | 12%
CCCCCCCCN1[C@@H](CC(=O)OC)c2cc(F)ccc2S1(=O)=O | -27% | x | u | -26% | -3%
COCOCCn1cc(CN2CCS(=O)(=O)N(Cc3ccc(-c4ccc(F)cc4)cc3)C(CC(C)C)C2=O)nn1 (stereo unspecified) | -19% | x | 13µM* | -17% | 1%
O=C(NCCOc1ccc(F)cc1)c1ccccc1SCc1ccccc1 | 16% | 0% | 50µM* | -7% | 9%
CCCCCCOC(=O)C(C#N)c1nc2ccccc2nc1N1CCN(C)CC1 (stereo unspecified) | -2% | -1% | 1%[57.1 µM] | -16% | 5%
COC(=O)CC1(c2ccc(OC)cc2)C(=O)c2ccccc2C1=O | 6% | -1% | 45µM* | 6% | 4%
Cc1ccc(CC(=O)Nc2cccc(C(=O)Nc3c(C)n(C)n(-c4ccccc4)c3=O)c2)cc1C | 10% | x | -6% | 0% | 9%
